Only some compounds are listed: those with a hit (about 19% of all), similar ones and a draw of the others.
HT1080 IDH1KD tx: qHTS for induction of synthetic lethality in tumor cells producing 2HG: qHTS for the HT-1080-IDH1KD cell line; HT-1080 IDH1 knockdown viability, ATP luminescence, 48 h; AID 686971, 2013; Potency, µM (highest dose often 46.1 µM), without a hit: at the top dose activity, negative = toxicity, most hits filed as cytotoxic; actives 2% (n = 360,000);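 note: potency is the fitted concentration of half-maximal effect; 0% = DMSO wells and -100% = cell-free medium wells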
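% activity derives from luminescence (CellTiter-Glo), normalised to DMSO and no-cell wells. HT-1080-IDH1KD cells, 750/well, had 48 h compound exposure at 37 °C.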
HT1080NT lethal: qHTS for induction of synthetic lethality in tumor cells producing 2HG: qHTS for the HT-1080-NT fibrosarcoma cell line; HT-1080-NT fibrosarcoma viability, CellTiter-Glo ATP luminescence, 48 h; Potency, µM (doses to about 46.1 µM), for inactives: at the highest dose activity, negative = less viability, usual class: cytotoxic; actives 1.6% (n = 360,000);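 note: NT is the 2HG producing partner of a matched IDH1 knockdown line; potency is the fitted concentration of half-maximal effect; 0% = DMSO-treated cells and -100% = media-only wells without cells; nearly all actives have a fitted effect of over 55% in size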
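HT-1080-NT fibrosarcoma cells (2HG-overproducing), 750 cells/well in RPMI with 5% FBS, dosed after 2 h and incubated 48 h at 37C. CellTiter-Glo luminescence normalized to DMSO and no-cell wells; concentration-response curves fitted and classed.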
DT40 TDP1 no CPT: qHTS for Inhibitors of human tyrosyl-DNA phosphodiesterase 1 (TDP1): qHTS in cells in absence of CPT. Potency, µM (doses to about 46.2 µM), for the others: at the highest dose activity change, negative = growth inhibition, most hits filed as inhibitors. actives 15% (n = 420,000). AID 686978, 2013. DT40 Tdp1-/- hTDP1 cells, no CPT, ATP luminescence, 48 h; note: potency is the fitted concentration of half-maximal effect; nearly all actives have a fitted effect of over 55% in size
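Camptothecin absent (DMSO only). Human TDP1-complemented DT40 knockout cells, 400 cells/well, 37 °C for minimum 48 hr; ATP measured via CellTiter-Glo, 30 min dark incubation, luminescence.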
IL-1B inflam inh: qHTS for Inhibitors of Inflammasome Signaling: IL-1-beta AlphaLISA Primary Screen; THP-1 LPS/ATP IL-1B secretion, AlphaLISA, 16 h; stronger effect = lower value; activity change, % at 57.5 µM; actives 4.7% (n = 360,000); in the data active = activity change below about -50%; inconclusive = mostly about -30% to -49%
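Secreted IL-1B measured by AlphaLISA bead assay after 16 h compound exposure of THP-1 cells; compounds (final up to 57.5 uM) added 1 h before LPS (250 ng/mL) and ATP (1.25 mM) stimulation; lower signal means less secretion.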
DT40 TDP1 CPT: qHTS for Inhibitors of human tyrosyl-DNA phosphodiesterase 1 (TDP1): qHTS in cells in presence of CPT; chicken DT40 Tdp1-/-;hTDP1 cells + 20 nM CPT, ATP luminescence, 48 h; Potency, µM (titrated, usually from 46.2 µM), for the others: at the top dose activity change, negative = growth inhibition, most hits filed as inhibitors; actives 12% (n = 420,000); note: potency is the fitted concentration of half-maximal effect; nearly all actives have a fitted effect of over 55% in size
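Cell growth measured by CellTiter-Glo luminescence after a minimum 48 h, 37 C compound exposure with 20 nM CPT in Tdp1-knockout DT40 cells stably expressing hTDP1, seeded 400/well; qHTS titration format.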
Starred values were filed as active, the others as inactive; ? = inconclusive; / = no result given. Unless noted, calls come from the whole dose curve; as a rule, active = well fitted curve in the direction sought with a large enough effect; inconclusive = small, poorly fitted or top-dose-only effect, or another doubt; inactive = no such curve, though single readings can be large; an effect the other way counts as inactive or inconclusive. Unless noted, % is set by controls: 0 for no effect and ±100 for the full control effect.

SMILES | HT1080 IDH1KD tx | HT1080NT lethal | DT40 TDP1 no CPT | IL-1B inflam inh | DT40 TDP1 CPT
COC(=O)C1=C(c2cc3ccccc3o2)C[C@@H]2CC[C@H]1N2C(=O)N1CCC(O)CC1 | -5% | 1% | 23µM* | 6 | ?
S=C=Nc1ccccn1 | 12% | 25% | ? | 21 | -24%
N=C(N)c1c(O)n(C2CCCCC2)c(=O)n(C2CCCCC2)c1=O | 21µM* | 16µM* | ? | ? | ?
Cc1cccc(OCC(=O)N2CCN(CCc3ccccn3)CC2)c1 | / | / | -4% | / | -13%
COc1cccc(NP(=O)(Oc2ccccc2Cl)Oc2ccccc2Cl)c1 | ? | 21µM* | 18µM* | -87* | ?
COC(=O)C1=C(c2ccc(OCc3ccccc3)cc2)C[C@@H]2CC[C@H]1N2C(=O)NCc1ccc(N(C)C)cc1 | 10% | 4% | ? | 32 | ?
OC[C@H]1O[C@@H](n2cnc3cc(Cl)c(Cl)cc32)[C@H](O)[C@H]1O | / | / | ? | / | 16µM*
O=C(c1ccco1)C12CN3CN(CN(C3)C1)C2 | -1% | 0% | -14% | 25 | ?
ClCC1CO1 (configuration not stated) | / | / | -1% | / | 6%
Cc1cc(C)cc(-n2c(/C=C/c3cccc(F)c3)nc3ccccc3c2=O)c1 | / | / | ? | / | 21µM*
O=C(Oc1ccccc1)N1CCC[C@@]2(CCN(Cc3ccccc3)C2)C1 | / | / | -28% | / | -3%
COC(=O)C(c1ccccc1)C1CCCCN1 (configuration not stated) | / | / | 3% | / | -19%
O=C(COc1ccc(Cl)cc1)N1CCN(C/C=C/c2ccccc2)CC1 | -3% | 7% | ? | -75* | ?
CC1CCN(CC(=O)c2cccc(C(F)(F)F)c2)CC1 | 3% | 4% | 4% | -6 | -12%
CCCn1cc(S(=O)(=O)c2ccc(OC)cc2)c(=O)c2cc(F)c(N3CCCCCC3)cc21 | / | / | 23µM* | / | ?
CC(C)(O)/C=C/C(=O)[C@](C)(O)C1[C@H](O)C[C@@]2(C)C3CC=C4C(C[C@H](O)[C@@H](O)C4(C)C)[C@]3(C)C(=O)C[C@]12C (some centres not stated) | 1.3µM* | 1.3µM* | 0.33µM* | -87* | 0.29µM*
COc1ccccc1C(=O)C1CCCN(Cc2cnc(C)s2)C1 (configuration not stated) | -3% | -3% | 21µM* | 19 | ?
COc1ccc(/C=C/C(=O)c2c(O)n(CCC3=CCCCC3)c(=O)[nH]c2=O)cc1OC | 2% | 20% | ? | -19 | ?
C[C@H]1C=CC(=O)O[C@H]1c1ccccc1 | -20% | -25% | ? | -105* | ?
CSc1ncc(CN2CCCC(C(=O)c3cccc(Cl)c3)C2)cn1 (configuration not stated) | -2% | -7% | ? | -13 | 21µM*
COC(=O)C1=C(c2cc3ccccc3o2)C[C@@H]2CC[C@H]1N2C(=O)NCc1ccco1 | -10% | 5% | / | -12 | 16µM*
CCN1C[C@@H]2[C@@H]3C(=O)N(Cc4ccccc4)C(=O)[C@@H]3[C@](CC)(C1=O)N2C(=O)c1ccc(C(C)(C)C)cc1 | 0% | 0% | ? | 23 | ?
[O]=[Sb]([OH])([OH])[c]1ccccc1 | / | / | -6% | / | 3%
CCCCCn1c(=O)c(C(=O)Nc2ccccc2)c(O)c2ccccc21 | 6% | 7% | 5.2µM* | 20 | 4.1µM*
COc1ccccc1Cc1c(-c2ccc(C)cc2)nc2cc(C)c(Br)c(C)n12 | -18% | -19% | 16µM* | 38 | 21µM*
SMILES | HT1080 IDH1KD tx | HT1080NT lethal | DT40 TDP1 no CPT | IL-1B inflam inh | DT40 TDP1 CPT
CN(C)c1ccc(P(=S)(N(C)C)N(C)C)cc1 | 1% | 10% | ? | 8 | ?
Cc1c(C)n(O)c2ccc3nonc3c12 | -5% | -5% | ? | / | ?
CC(C)Oc1cccnc1N(C)C1CCN(Cc2ccccc2)CC1 | -8% | -22% | -20% | 12 | -28%
CN(C)P(=NC(=S)c1cccn1C)(N(C)C)N(C)C | -26% | ? | 4.1µM* | 3 | 8.2µM*
COc1ccc(OC)c(CNCCc2ccc(OC)c(OC)c2)c1 | -6% | 7% | -16% | -12 | 13%
Cc1ccccc1-n1c(O)c(/C=N/N2CCOCC2)c(=O)[nH]c1=S | 25% | 13% | 3% | 5 | 0%
CO[C@@H]1C=CC23c4cc5c(cc4CO[C@]2(O)CN(C)[C@H]3C1)OCO5 (some centres not stated) | 3% | -3% | -9% | 10 | ?
Cc1ccc2c(c1)c(C1=c3ccccc3=NC1=O)c(O)n2C | -4% | 0% | 2.1µM* | -15 | 4.6µM*
CN1CCN(Cc2nc3ccccc3n2C)CC1 | 2% | -2% | -4% | 2 | -1%
O=[N+]([O-])c1oc2ccc3ccccc3c2c1CCO | ? | ? | 0.52µM* | 32 | 0.41µM*
Cc1nn(Cc2ccccc2)c(C)c1C(=O)O | 4% | 14% | -8% | 11 | 5%
COc1ccc(C(=O)Nc2ccc(-c3cc(C(F)(F)F)nn3-c3ccccc3)cc2)cc1OC | / | / | 13µM* | / | 18µM*
COC(=O)C1=C(c2cccc(C#N)c2)C[C@@H]2CC[C@H]1N2C(=O)NCc1cccc2ccccc12 | -9% | 2% | -29% | -18 | ?
Cc1cc(C)c(C)c(C(O)(C(=O)O)c2ccccc2)c1 (configuration not stated) | -8% | 9% | 5% | -4 | 0%
CCOC(=O)c1cc2cc(OC)ccc2n1C1CCN(Cc2ccccc2)CC1 | -26% | ? | ? | 29 | ?
CCOc1ccccc1N1C(=O)NC(=O)/C(=C/c2ccc3c4c(cccc24)CC3)C1=O | -8% | -10% | ? | -89* | ?
C[C@]12C[C@H](O)[C@@H](O)CC1=CCC1C2CC[C@@]2(C)C1CC[C@@H]2O (some centres not stated) | 13% | 12% | -6% | 9 | 4%

Assay outcomes deposited in PubChem BioAssay by National Center for Advancing Translational Sciences (NCATS).
